Experimental findings from PubChem BioAssay AID463229 (Broad Institute, 2010) are described below.

Out of some 2,300 compounds screened, about 2,100 (91%) were called active.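 Rule for the calls: active = compounds raising the signal whose fitted half-maximal concentration is at or below their top tested dose (cut at about 25 µM in these data); inconclusive = flat fit at 30 to 70% activity, or a poor fit; inactive = the rest.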 The set was probably picked from earlier hits. Only a sample is shown. Measured potencies and affinities stand elsewhere.

This test in a line: cytokine-free beta-cell viability effect – INS-1E rat cells, ATP luminescence, cherry pick, counter-screen for beta-cell apoptosis protection project, dose response (AID 463229). To be noted: INS-1E rat beta cells, no cytokines, CellTiter-Glo ATP, 48 h; series mostly up to 26 µM. Background: The purpose of a counterscreen is to sort out artefacts and off-target activity.
In the case of `C=CCN1C(=O)N/C(=C/c2ccc(N3CCOCC3)o2)C1=O`, the call was inactive.
Consider `C[C@H](CO)N1C[C@H](C)[C@@H](CN(C)C(=O)NC2CCCCC2)Oc2c(NC(=O)Nc3ccc(C(F)(F)F)cc3)cccc2C1=O`, for which the molecule was classed as inactive.
Regarding `COc1ccc(S(=O)(=O)N2CCNCC2)cc1OC`, the call was inactive.
As for `CCOC(=O)C(NCCc1ccc(F)cc1)(NC(=O)CC)C(F)(F)F` (centres undefined), the molecule was classed as inactive.
Next, `Cc1cc(C)cc(OCCCn2ccnc2)c1`: “inactive”; `O=c1[nH]c(NCCCO)nc2c1C1(CCCC1)Cc1ccccc1-2`: “inactive”; `Nc1ccc(Nc2ccc([N+](=O)[O-])cc2[N+](=O)[O-])cc1`: “inactive”.
For `COc1ccccc1NCC(=O)N/N=C/c1c(O)ccc2ccccc12`, the outcome was inactive.
Consider `C/C(N)=C(/C#N)C(=O)COC(=O)c1cc(-c2ccc(C)cc2)nc2ccccc12`, for which the molecule was called inactive.
Turning to `COc1ccc(C2=Nn3c(nnc3-c3ccccc3Cl)SC2)cc1OC1CCCC1`, the call was inactive.
`CCn1c(SCC(=O)Nc2ccc(OC)cc2)nc2nc3c(cc2c1=O)CCCC3`: the molecule was called inactive.
Take `Cc1cccnc1CCNCc1c(C(=O)N2C[C@@H](C)O[C@@H](C)C2)nc2ccc(Cl)cn12`: the molecule was classed as inactive.
As to `Cc1ccccc1Oc1nc(-c2ccccn2)nc2ccccc12`, the result was inactive.
Next, `COc1cc2c(cc1OC)C(NC(=O)C(F)(F)F)CNC2=O` (centres undefined): “inactive”; `Cc1cccc(C2(c3cccc(C)c3)OC(=O)c3ccccc32)c1`: “inactive”; `O=C(CN1C(=O)c2ccccc2S1(=O)=O)c1ccc(F)cc1`: “inactive”.
As for `CCCCn1cnc2c(c(-c3ccccc3)c(-c3ccccc3)n2Cc2ccco2)c1=N`, the call was inactive.
`O=c1c2c3c(sc2n(CCN2CCCCC2)c(=O)n1Cc1ccco1)CCCCC3`: the molecule was called inactive.
With `Cc1cc(C(=O)c2ccc3ccccc3c2)c(C)o1` the entry was “inactive”; with `C=CCc1c(C)nc(C)nc1N/N=C/c1ccc(N(C)C)cc1`, “inactive”; with `Cc1cc(N2CCOCC2)nc(N)n1`, “inactive”.
As to `COc1ccccc1NCC(=O)N1CCN(S(=O)(=O)c2ccccc2)CC1`, the result was inactive.
`Cc1ccc(NC(=O)C(C)Sc2nnc(C)n2C2CC2)cc1S(=O)(=O)N1CCOCC1` (centres undefined): the call was inactive.
Regarding `CNc1nc(N)c([N+](=O)[O-])c(Nc2cccc(F)c2)n1`, the result was inactive.
Turning to `Cc1cccc(CNc2ccc(S(=O)(=O)N3CCCCC3)cc2)c1`, the result was inactive.
As to `O=C(N/N=C/c1cccnc1)c1ccccc1NS(=O)(=O)c1cccs1`, the call was inactive.
Next, `O=C(c1cccc(Cl)c1)c1nn(-c2ccccc2)c(=O)cc1C(F)(F)F`: “inactive”; `O=[N+]([O-])/C=C/c1cn(Cc2ccc(F)cc2)c2ccccc12`: “inactive”; `Cc1csc2nc(NC(=O)c3ccccc3)sc(=O)c12`: “inactive”.
With `CCOc1ccc(N(C)S(=O)(=O)c2ccc(C)c(C(=O)OCC(=O)c3c[nH]c4ccccc34)c2)cc1` the entry was “inactive”.
Turning to `Cc1cc(C)c(OCC(O)CNC(C)(C)C)c(C)c1` (centres undefined), the call was inactive.
For `OC(CNC1CCCCC1)COCCOc1ccc(Br)cc1` (centres undefined), the molecule was classed as inactive.
In the case of `CC(C)(C)OC(=O)N1CCC(CNC(=O)c2cccs2)CC1`, the molecule was classed as inactive.
In the case of `COc1ccc(-c2ccnc(SCC(=O)N3CCN(c4ccccc4)CC3)n2)cc1`, the outcome was inactive.
On to `O=C(NCc1nc2ccccc2[nH]1)C1=C[C@@H](C2CCCCC2)C[C@@H](OCc2ccc(CO)cc2)O1`, for which the outcome was inactive.
With `CCOC(=O)C1=C(CCc2ccccc2)NC(=O)NC1c1ccc2ccccc2c1` (centres undefined), the outcome was inactive.
Take `CCCOC(=O)/C(C(N)=NCc1ccccc1)=C(\O)OCCC`: the molecule was classed as inactive.
With `c1cc(-c2noc(CC3CCCCC3)n2)ccn1`, the molecule was called inactive.
As for `COc1ccccc1/C=N/OCc1cc(C(C)=O)ccc1OC`, the call was inactive.
For `CCCC(=O)N(CCN(C(=O)CCC)c1ccccc1)c1ccccc1`, the molecule was called inactive.
With `NC(=O)c1ccccc1OC1CCC1` the entry was “inactive”; with `CN(C)c1ccc(/C=C(\C#N)C(=O)OCC(=O)N(C)C2CCS(=O)(=O)C2)cc1` (centres undefined), “inactive”.
With `COc1ccc(/C=C/C(=O)c2ccncc2)c2ccccc12` the entry was “inactive”; with `COc1cc(CNCCO)cc(Cl)c1OCc1ccc(Cl)cc1Cl`, “inactive”.
With `Cc1ccc(NC(=O)NCC2CCN(Cc3cccc(Cl)c3)CC2)cc1Cl` the entry was “inactive”; with `CCc1ccc(-n2c(C)cc(/C=N/NC(=O)c3ccncc3)c2C)cc1`, “inactive”; with `Cc1cc(C)nc(-n2nc(C)cc2Nc2ccccc2)n1`, “inactive”.
Consider `CC1=CC(C)(C)N(C(=O)CSc2nnc(-c3ccc(C)cc3)o2)c2ccc(C)cc21`, for which the result was inactive.
Take `CCOC(=O)C(=Cc1ccc(Br)cc1)C(=O)OCC`: the molecule was called inactive.
Regarding `O=[N+]([O-])c1ccc(N2CCN(CCOc3nonc3-c3ccccc3)CC2)c(Cl)c1`, the outcome was inactive.
Regarding `Cc1ccccc1OC1C(=O)N(Cc2ccc3c(c2)OCO3)C1c1sccc1C` (centres undefined), the call was inactive.
Take `CC(Sc1nnc2c(n1)[nH]c1ccccc12)C(=O)N(C)C1CCCCC1` (centres undefined): the molecule was called inactive.
`CCCC1(c2ccccc2)NC(=O)N(CC(=O)Nc2cc(C)ccc2OC)C1=O` (centres undefined): the outcome was inactive.
As to `O=[N+]([O-])c1ccc(-n2cnc3ccccc32)c([N+](=O)[O-])c1`, the molecule was classed as inactive.
Take `CCS(=O)(=O)c1ncc(Cl)c(C(=O)Nc2ccccc2OC)n1`: the outcome was inactive.
Consider `Cc1ccc(OCc2cc(C(=O)N(C)Cc3cc(C4CC4)n[nH]3)no2)cc1C`, for which the molecule was called inactive.
As for `COCCCNC(=S)N/N=C/c1cccc(OC)c1O`, the result was inactive.
Consider `O=C(Nc1ccc(F)cc1F)N1CCCN(CCOc2ccccc2)CC1`, for which the outcome was inactive.
Regarding `CC(=O)Nc1ccc(S(=O)(=O)N2c3ccccc3NC(=O)CC2C)c(Cl)c1` (centres undefined), the result was inactive.
Take `Cc1cccc(NC(=O)Cn2c(/C=C/c3ccccc3)nc3ccccc32)c1`: the molecule was classed as inactive.
With `O=C(Oc1cccc2cccnc12)c1cccc(N2C(=O)C3C4CCC(C4)C3C2=O)c1` (centres undefined) the entry was “inactive”; with `O=C(Cn1ncc(Cl)c(Cl)c1=O)c1ccc2c(c1)OCCO2`, “inactive”.
With `O=c1c(Cl)c(Cl)cnn1Cc1ccc(F)cc1`, the result was inactive.
Take `Cc1ccc2ccc3ccc(C)nc3c2n1`: the molecule was classed as inactive.
Regarding `CCOCCCNC(=O)c1c[nH]c2cc(OC)ccc2c1=O`, the molecule was called inactive.
Regarding `COc1ccc(C(=O)CSc2n[nH]c(=O)n2Cc2ccco2)cc1`, the molecule was called inactive.
Turning to `CCOc1ccc(OCC)c(S(=O)(=O)NCCOC23CC4CC(CC(C4)C2)C3)c1`, the molecule was classed as inactive.
With `C=CCN(CC=C)CC(O)Cn1c2ccccc2c2ccccc21` (centres undefined) the entry was “inactive”; with `O=C(NCc1ccccn1)c1cc(-c2ccc(Cl)cc2)oc1C(F)(F)F`, “inactive”.
